Source: PubChem BioAssay (several laboratories)
TPT1 inhibitor: C. albicans TPT1 enzyme inhibition | recombinant caTPT1, FP RNA substrate dephosphorylation | inhibition, % at 5 µM | actives 0.81% (n = 300,000) | AID 1962;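 active = inhibition above the mean of all tested compounds plus 3 SD, set per screening campaign, cut at about 24% in these data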;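 note: plate controls were DMSO alone for no effect and ferristatin control at 100 nM for full effect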
Rpn11 block: blocks the human proteasome subunit Rpn11; human 26S proteasome, Ub4-pepOG fluorescence polarization; 20S core pre-blocked with epoxomicin; inhibition, % at 20 µM; actives 0.59% (n = 360,000); AID 588493;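 active = inhibition at 20 µM, scaled to each plate's controls, above about 33%, limit read from the data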
GRIN3A LBD mod: modulators (binders) of human NR3A ligand-binding domain; actives 2.5% (n = 340,000); AID 1259313; NR3A LBD differential scanning fluorimetry, Tm shift; 0% = protein alone, 100% = glycine-bound protein; Tm shift relative to glycine control, % at 25 µM;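 active = melting temperature shift of at least 10% of the positive control shift, at one fixed dose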
dFosB act: enhances mouse delta FosB homodimer DNA binding | activation, % at 25 µM | purified delta FosB, TAMRA-CDK5 oligo fluorescence polarization; percent of positive-control signal above neutral wells | actives 0.99% (n = 340,000) | AID 493131 | P13346;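 active = mean activation above about 17%, with every replicate also reaching it, limit read from the data, passing the limit was not always enough; inconclusive = only one of the two conditions met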
Target sequence (P13346 whole entry, looked up): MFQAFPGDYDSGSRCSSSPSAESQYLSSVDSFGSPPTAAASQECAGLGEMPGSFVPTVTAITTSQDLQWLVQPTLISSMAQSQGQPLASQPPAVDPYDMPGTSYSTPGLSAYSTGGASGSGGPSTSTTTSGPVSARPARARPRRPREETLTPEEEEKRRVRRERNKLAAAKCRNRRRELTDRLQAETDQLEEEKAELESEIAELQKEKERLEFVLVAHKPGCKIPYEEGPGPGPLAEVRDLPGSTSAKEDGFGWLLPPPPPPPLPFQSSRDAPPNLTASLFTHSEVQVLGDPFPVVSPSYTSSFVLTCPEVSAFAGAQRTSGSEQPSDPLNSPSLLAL
EBNA-1 inh: blocks EBNA-1 binding to DNA. EBNA-1 DNA binding, fluorescence polarization. actives 0.34% (n = 300,000). inhibition, % at 14.8 µM; in the data active = inhibition above about 28%
ZTA counter: blocks Epstein-Barr virus ZTA, an EBNA-1 counter-screen. P03206. ZTA-DNA binding, fluorescence polarization. inhibition, % at 11 µM. actives 0.15% (n = 320,000). AID 2234; in the data active = inhibition above about 33%
Target sequence (P03206 whole entry, looked up): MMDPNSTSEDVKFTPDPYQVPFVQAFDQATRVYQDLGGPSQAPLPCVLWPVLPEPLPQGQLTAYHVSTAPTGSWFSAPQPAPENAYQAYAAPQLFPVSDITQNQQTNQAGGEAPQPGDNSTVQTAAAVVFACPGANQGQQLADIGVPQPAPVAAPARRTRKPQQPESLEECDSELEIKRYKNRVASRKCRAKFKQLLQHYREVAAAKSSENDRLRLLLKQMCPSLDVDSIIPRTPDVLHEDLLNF
The depositor's hits bear a star; u = inconclusive; x = not tested or not shown. Hits are enriched below; roughly 4.5% of the tested compounds scored in any of these assays.

SMILES	TPT1 inhibitor	Rpn11 block	GRIN3A LBD mod	dFosB act	EBNA-1 inh	ZTA counter
O=C(Cc1cnc2ncnn2c1)N1CCc2c([nH]c3ccccc23)C1c1ccccn1 (stereo unspecified)	0.2	6.3	-1.6	-0.6	-15.5	-17.6
COc1ccc(NC(=O)[C@@H](NC(N)=O)C(C)C)cc1Cl	1.4	-2.3	-0.9	-3.5	3.1	11.7
CCN(CC)C(=O)Oc1cc(=O)n2c3c(cccc13)CCC2	-2.2	2.8	19.6*	3.2	9.5	-19.4
Cc1ccc(NC(=O)CSc2nc3ccc(Nc4nc(N5CCOCC5)nc(N5CCOCC5)n4)cc3s2)cc1	x	7.0	15.4*	u	x	x
CC(=C\c1ccccc1)/C=C1/SC(=S)N(CCCC(=O)O)C1=O	x	9.0	-1.6	-3.4	x	x
Cc1ccc(NC(=O)C2CC(=O)N/C(=N/N=C/c3ccco3)S2)cc1 (stereo unspecified)	-2.6	-6.9	2.1	4.8	4.2	21.7
COc1ccc(C2(C)NC(=O)N(CC(=O)NC(C)c3ccc(CC(C)C)cc3)C2=O)cc1 (stereo unspecified)	-4.8	3.0	-1.3	-24.5	-6.3	3.6
COc1cccc2c1C(=O)c1c(O)c3c(c(O)c1C2=O)C[C@@](O)(C(=O)CO)C[C@@H]3OC1CC(N)C(O)C(C)O1 (stereo partly specified)	x	-68.4	-8.4	-405.6	x	x
Cc1c(C2Nc3ccccc3C(=O)N2O)cnn1C (stereo unspecified)	2.0	1.9	611.1*	-8.1	-4.2	-16.5
COc1ccccc1C1CC(c2ccccc2)=NN1S(=O)(=O)c1ccccc1 (stereo unspecified)	-2.2	-6.1	0.1	-6.8	-5.2	-15.3
Cn1c(SCC(=O)Nc2ccc(C(=O)O)cc2)nc2scc(-c3ccccc3Cl)c2c1=O	x	8.5	-2.4	-8.5	x	x
O=C(Nc1ccc(Oc2ccc(Cl)cc2)c(Cl)c1)c1cc(I)cc(I)c1O	-0.4	1.8	31.1*	1.7	5.3	-1.0
COc1ccc(C(=O)Nc2ccc(S(=O)(=O)N3CCCC3)cc2)cc1[N+](=O)[O-]	-0.9	-1.2	41.0*	-7.3	-2.8	-1.7
CC(C)(C)NC(=S)Nc1cccc(C(F)(F)F)c1	1.1	14.9	-6.9	3.0	-6.6	3.1
CSc1nc(N)nc(SCC(=O)c2ccc(C)cc2)c1C#N	2.9	-3.9	20.0*	10.6	-0.5	4.8
COc1ccc(Br)cc1CNC(=O)CCN1C(=O)COc2ccccc21	-2.9	-2.4	22.5*	-13.1	-8.3	-0.1
CCn1cc(S(=O)(=O)NCCc2ccccc2OC)cn1	-0.6	4.9	11.4*	1.3	4.6	-8.4
CN(Cc1ccc(-n2cccn2)cc1)Cc1nc(-c2cnccn2)no1	-5.7	-12.0	2.5	-1.1	-2.3	-11.1
Cc1ccc(Cc2c(-c3ccc(Cl)cc3)nc3cc(C)ccn23)cc1	x	7.5	x	x	x	x
O=C(Nc1ccccc1F)c1ccc(OCc2ccccc2)cc1	0.9	-4.5	17.3*	u	-0.2	-1.0
O=C(NC(=S)Nc1nc(-c2ccccc2)cs1)c1cccs1	1.1	1.6	27.6*	-18.0	4.8	-4.8
Cc1noc(C)c1S(=O)(=O)NCc1cccc(Cl)c1	x	-6.3	-3.7	-2.1	x	-1.3
N#Cc1ccccc1C[C@H](N)C(=O)NC[C@H]1O[C@@H](n2ccc(N)nc2=O)[C@H](O)[C@@H]1O	x	-3.8	x	x	x	x
O=C(Nc1cccc(F)c1)Nc1cnccn1	-3.4	3.2	21.1*	8.1	-7.1	11.8
CNC(=O)COc1ncnc2sc(C)c(C)c12	4.0	0.6	14.2*	0.4	-5.7	1.8
SMILES	TPT1 inhibitor	Rpn11 block	GRIN3A LBD mod	dFosB act	EBNA-1 inh	ZTA counter
Oc1c(Cl)cc(Cl)cc1/C=N/Nc1ncc(Br)cn1	-4.8	0.0	-1.4	1.9	-10.5	-7.8
CCN(CC)c1ccc(/C=N/NC(=O)c2nnn(-c3nonc3N)c2C(C)C)c(O)c1	1.5	9.1	19.3*	-7.7	-16.9	0.3
CC(=O)Nc1ccc(NC(=O)c2cc(-c3ccc(C)cc3O)n[nH]2)cc1	-1.0	3.9	29.8*	4.3	-1.8	4.2
C[n+]1ccccc1/C=C1\Sc2ccccc2N1CCO	2.1	-0.7	-1.7	0.3	-0.7	-5.3
NC(=O)c1cc2ccccc2o/c1=N/NC(=O)c1cccs1	2.1	-2.0	-1.1	-19.9	-18.1	2.5
Nc1ccc(Cc2ccc(N)c(O)c2)cc1O	x	x	-4.6	44.5*	x	x
Cc1cc(NCCCN)nc(-c2ccccc2O)n1	4.4	3.8	-0.6	-1.4	-9.5	2.9
O=C(CCc1ccccc1)N=C1SC2CS(=O)(=O)CC2N1c1ccccc1 (stereo unspecified)	-1.8	-9.9	0.9	-4.4	-7.5	1.8
CC(Sc1ncccn1)C(=O)Nc1ccc2c(c1)OCO2 (stereo unspecified)	x	3.1	1.1	2.6	x	x
CCOc1ccc(NC(=O)CN(C)C(=O)c2cn(-c3ccc(C)cc3)nc2-c2cccc(OC)c2)cc1OCC	x	8.0	3.2	-0.9	x	x
COc1cc(OC)c2c(-c3ccccc3)cc(=O)oc2c1C(CCN1CCN(c2ccccc2)CC1)c1ccc(N(C)C)cc1 (stereo unspecified)	0.4	7.1	-1.1	2.3	7.6	9.8
CC(C)OCC1CC(CC(=O)Nc2ccc([N+](=O)[O-])cc2)C(=O)O1 (stereo unspecified)	-3.3	0.8	17.6*	-6.2	-0.5	12.3
O=C(/C=C/c1ccc(Cl)c([N+](=O)[O-])c1)Nc1ccc(N2CCCC2)cc1	0.2	3.6	9.9	28.4*	2.0	-7.3
O=S(=O)(c1ccc(NC(=S)Nc2ccc(OC(F)F)cc2)cc1)N1CCOCC1	-3.6	-8.2	26.1*	4.3	8.2	1.6
COCCCNC(=S)N/N=C/c1ccc(OC)c(Br)c1	2.3	-6.1	4.8	-5.3	-5.7	-10.9
O=C1c2ccccc2C(=O)N1/N=C/c1ccc(O)c(O)c1	-1.3	-14.7	19.0*	-5.8	-0.9	-0.1
CCOc1ccccc1N1CCN(C(=O)CCNS(=O)(=O)c2ccccc2F)CC1	0.4	-7.5	40.7*	-10.5	2.6	5.4
CN(CC(=O)Nc1ccc(F)cc1)C(=O)COC(=O)/C=C/c1ccccc1[N+](=O)[O-]	x	-2.7	-2.1	-5.5	x	-9.9
CCOCCOc1cccc(C(=O)NC(C)c2ccc3ccccc3c2)c1 (stereo unspecified)	-0.3	1.9	1.8	1.7	-1.6	-5.1
O=C(Nc1ccc(-c2nc3ccccc3o2)cc1)c1cccnc1	0.8	-3.0	24.7*	-12.1	-3.2	-2.0
Cc1ccc2nc(N(CCN(C)C)C(=O)c3cc(Cl)sc3Cl)sc2c1	-4.6	-10.9	9.7	1.3	8.0	-14.4
COc1ccc(Cn2c(=O)[nH]c3cc(C(=O)NCCCN4CCCC4)ccc3c2=O)cc1	-2.3	-0.7	-1.2	1.5	-2.6	5.2
COc1ccc(Cl)cc1NC(=O)COC(=O)Cc1cc(OC)c(OC)c(OC)c1	x	-1.6	16.9*	1.6	x	x
Cc1ccc(S(=O)(=O)Nc2ccc(N(C)S(=O)(=O)c3ccc(C)cc3)cc2)cc1	0.4	-2.0	-5.6	-12.1	3.9	-8.8
Cc1ccc(NC(=O)c2ncn(CC(=O)NCc3ccc4[nH]ccc4c3)n2)cc1C	x	-1.1	-1.2	1.3	x	x
CCOC(=O)/C(C(=O)Nc1ccccc1Br)=C1/NC(C)(C)Cc2ccccc21	2.7	-5.7	13.0*	0.7	6.8	-3.2
COc1ccc(OC)c(Nc2nc(NCCCN(C)C)nc(N)c2[N+](=O)[O-])c1	-2.4	-0.8	0.5	24.3*	-9.4	-12.8
